The values that follow come from PubChem BioAssay AID720553 (National Center for Advancing Translational Sciences (NCATS), 2013).

Out of some 340,000 compounds screened, about 3,300 (0.97%) were called active. This is one part of a sample in which actives are shown more often than they occur. Unmarked numbers belong to inactive results.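 Rule for the calls: active = maximum activity change below -70%; inconclusive = maximum activity change from -70% to -50%; inactive = maximum activity change above -50%.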
% is set by controls: 0 for no effect and ±100 for the full control effect.

For this experiment, the system named is Potassium voltage-gated channel subfamily H member 2, brain isoform KCNH2 3.1 (human). The experiment is described as follows: qHTS for Inhibitors of KCHN2 3.1: Mutant qHTS. The note with it: U2OS KCNH2 3.1, thallium flux FluxOr; stronger effect = lower value. A digest of the protocol:
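Normalized rate constant (relative to positive and negative DMSO controls) derived from a 2 min kinetic fluorescence read after stimulation; U2OS cells expressing the 3.1 isoform via virus at 1.77 x 10^8 /mL.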
For the molecule `C[C@H](CO)N1C[C@H](C)[C@@H](CN(C)S(=O)(=O)c2ccc(Oc3ccccc3)cc2)OCc2cn(nn2)CCCC1=O`, the activity change is 2.39%. Regarding `O=C(c1ccc(OC2CCN(C/C=C/c3ccc(F)cc3)CC2)cc1)N1CCCCC1`, the activity change was -73.2% (active). Regarding `Cc1ccc(C)c(NC(=S)NNC(=O)c2csc(C)c2)c1`, the activity change is -0.222%. Consider `O=C(Nc1ccncc1)Nc1ccc(F)cc1`, for which the activity change is 20.7%. Then `CN1CCN(CCNC(=O)Nc2ccc([N+](=O)[O-])cc2)CC1`, with 4.38%; and `Cc1ccc(C(=O)NNC(=O)c2cc3cc4ccccc4nc3s2)cc1`, with -14.6%. Take `O=NN(CCCl)C(=O)NCCc1cccc[n+]1[O-]`: the activity change is -3.54%. For `O=C1[C@H]2[C@@H](c3ccc(Cl)cc3)N3C(=O)N(c4cccc(F)c4)C(=O)[C@@]3(Cc3ccccc3)[C@H]2C(=O)N1C1CCCCC1`, the activity change was -11.3%.

Regarding `CN(C)C(CNC(=O)c1cc(Br)c(Br)s1)c1ccco1` (centres undefined), the activity change was -1.59%. Next, `Cc1ccccc1NC(=O)Cc1nc(COC(=O)C(C)(C)Oc2ccc(Cl)cc2)cs1`: 0.0076%; `Cn1c(=N)n(CC(O)c2cccs2)c2ccccc21` (centres undefined): -1.02%; `C/C=C(\C)C(=O)NCCN1C2=NC[C@H](Cc3ccc(O)cc3)N2C[C@@H]1Cc1ccc(OC)cc1`: -104% (active).

For the molecule `O=C(c1ccc(F)cc1)C1CCN(Cc2cn[nH]c2-c2ccccc2)CC1`, the activity change was -104% (active). `C=C(C)COc1ccc(-c2nc(N)ncc2-c2ccccc2OC)c(O)c1`: the activity change is -6.62%. For `COc1cc(NC(=O)c2cncc(-c3ccc(C#N)cc3)c2)cc(C(=O)Nc2cccc(C(F)(F)F)c2)c1`, the activity change was -82.3% (active). Consider `O=C(OCc1cn([C@H]2C[C@H](c3ccccc3)N(C(=O)c3cccs3)C[C@@H]2O)nn1)c1ccccc1`, for which the activity change is -26.8%. With `Cc1cc(=O)oc2cc(NC(=O)C3CC(=O)N(Cc4ccccc4)C3)ccc12` (centres undefined), the activity change is -71% (active). As to `C#CCN(C[C@H]1[C@H](OC(=O)NC2CCCC2)[C@H](OC(=O)NC2CCCC2)C[C@H]2C(=O)N(c3ccccc3)C(=O)[C@@H]12)S(=O)(=O)c1ccc(C)cc1`, the activity change was -1.45%. Then `N#Cc1cccc(Nc2c3c(nc4ccccc24)CCCC3)c1`, with -94.8% (active). For the molecule `CNC(=O)CSc1nnc(CCc2ccccc2)n1-c1ccccc1`, the activity change is -7.79%. With `Cc1cc(C)c2c(=O)n3c(nc2c1)C(CC(C)C)NC(=O)c1cc2ccccc2cc1-3` (centres undefined), the activity change is -30.6%. Then `Cc1ccc(C)c(NC(=O)c2ccc3nccnc3c2)c1`, with 5.85%; and `O=S(=O)(c1cccs1)N1CCN(CCOc2ccccc2)CC1`, with -99.6% (active).

Regarding `CC1(c2cccc(Br)c2)NC(=O)N(CC(=O)NCCC2=CCCCC2)C1=O` (centres undefined), the activity change is -2.93%. As for `Cc1csc(=O)n1CCC(=O)OCC(=O)Nc1ccc(N2CCOCC2)cc1`, the activity change is 26.4%. Take `Nc1cccc(OCCCCCOc2cccc(N)c2)c1`: the activity change is -1.75%. Then `O=C1C=C(c2cccc(Cl)c2)C[C@@H](c2ccc(F)cc2)C1`, with 2.02%; and `Cc1ccc([C@H]2C[C@H](O)[C@@H](n3cc(COC(=O)c4ccccc4)nn3)CN2CC2CCCCC2)cc1`, with 1.72%. Take `Cc1nc(N2CCC(C)CC2)c2c(C)c(C(=O)Nc3cc(F)ccc3C)sc2n1`: the activity change is -5.3%. With `O=C(NCc1nnnn1-c1ccc(Cl)cc1)c1ccc2c(c1)OCO2`, the activity change was -10.1%.

Turning to `O=S(=O)(NC1CCCC1)c1ccc(-n2cnnn2)cc1`, the activity change is 5.4%. Next, `O=C(Oc1ccc(Br)cc1C(=S)N1CCOCC1)c1cccc([N+](=O)[O-])c1`: -8.06%; `Cc1cc(C)n(S(=O)(=O)c2cccc([N+](=O)[O-])c2)n1`: 8.67%; `CC1=C(C(=O)Nc2cccc(C(=O)NCC(C)c3ccccc3)c2)SCCO1` (centres undefined): 3.22%. As to `C[C@@H]1CN([C@@H](C)CO)C(=O)CCCn2nncc2CO[C@@H]1CN(C)S(=O)(=O)c1ccc(-c2ccccc2)cc1`, the activity change was 8.36%. Next, `Cc1ccc(-c2ccc(CN3C(C(C)C)C(=O)N(Cc4cn(CCC5OCCO5)nn4)CCS3(=O)=O)cc2)cc1` (centres undefined): 0.464%; `COc1ccc([C@H]2N[C@]3(CCCN(CC4CCCCC4)C3=O)[C@H]3C(=O)N(C)C(=O)[C@@H]23)cc1`: 4.21%; `O=Cc1cn(CCOc2ccc(F)cc2)c2ccccc12`: -5.46%.

For `CC(Sc1ccc(S(=O)(=O)N2CCN(C)CC2)cn1)C(=O)NC1CCCC(C)C1C` (centres undefined), the activity change is -1.67%. Then `CC1=C(C(=O)N2CCOCC2)CC(CC(=O)NCC2CCCCC2)C(=O)N1Cc1ccc(F)cc1` (centres undefined), with -12.1%; and `S=C1SCN(CCN2CCOCC2)CN1Cc1ccccc1`, with -10.5%; and `COc1cccc(N2CC(NS(=O)(=O)c3ccc(Cl)cc3)CC2=O)c1` (centres undefined), with 25.6%.

Take `O=C(C(c1ccccc1)c1ccccc1)N1CCN(CC(O)COc2ccccc2)CC1` (centres undefined): the activity change is -70.2% (active). Consider `COc1ccc(N2CC(NS(=O)(=O)c3ccc4ccccc4c3)CC2=O)cc1` (centres undefined), for which the activity change was -102% (active).

Consider `CCCN1Cc2cccc(C(=O)Nc3ccc(S(=O)(=O)N4CCCCCC4)cc3)c2C1=O`, for which the activity change is -4.68%. `COc1ccccc1OCCNC(=O)c1cc([N+](=O)[O-])cc([N+](=O)[O-])c1`: the activity change was -8.81%. Consider `O=C(CCN1CCN(C/C=C/c2ccccc2)CC1)Nc1cccc(F)c1`, for which the activity change was -109% (active). As for `O=C(COC(=O)c1cncc(Br)c1)Nc1ccc(S(=O)(=O)N2CCOCC2)cc1`, the activity change is -6.79%.

For `C[C@H]1CN([C@@H](C)CO)C(=O)CCCn2cc(nn2)CO[C@@H]1CN(C)S(=O)(=O)c1ccc(-n2cccn2)cc1`, the activity change is 5.9%. Turning to `CC1(C)Cc2c(C#N)c(SCc3nc4ccccc4[nH]3)nc(N3CCOCC3)c2CO1`, the activity change is 1.1%. Then `Cc1ccc(-n2c(SCC(=O)Nc3ccc4c(c3)OCO4)nnc2-c2ccccn2)cc1`, with 1.11%; and `CSc1ncnc2c1ncn2CCCNCc1cccs1`, with 3.07%; and `CCCCC(=O)Nc1ccc(C(=O)NCCCn2ccnc2)cc1`, with 4.23%.

In the case of `NS(=O)(=O)c1ccc(-c2ccc(/C=C3\SC(=O)NC3=O)o2)cc1`, the activity change is 14.4%.

Regarding `COc1cc(C2C(C(=O)Nc3ccccc3OC)=C(C)Nc3ncnn32)ccc1O` (centres undefined), the activity change was -70.3% (active). Next, `Cc1ccc(S(=O)(=O)N(C)C)cc1NC(=O)/C=C/c1cccs1`: -14.2%; `Cc1nc(N2CCN(c3ccccn3)CC2)c2c(C)c(C(=O)Nc3ccc(F)c(Cl)c3)sc2n1`: -77.6% (active); `CC1CC(NC(=S)N(C)C)CC(C)(C)C1` (centres undefined): -0.254%.

Take `CC1(C)Cc2cccc(OCC(N)=O)c2O1`: the activity change is -6.48%. Then `CCn1c(-c2cccnc2Cl)nc2cc(C)c(C)cc21`, with 1.97%; and `O=C(NCc1ccccc1)C1CNCC(C(=O)NCc2ccccc2)C1` (centres undefined), with -3.07%. On to `COc1ccc([C@H]2C[C@@H](n3cc(COC(=O)c4ccccc4)nn3)[C@H](O)CN2C(=O)c2cccs2)cc1`, for which the activity change was 5.99%. Consider `COc1ccc(/C=C(\NC(=O)c2ccccc2)C(=O)NCCN2CCOCC2)cc1OC`, for which the activity change is -4.51%.

For the molecule `CC(=O)Nc1ccc(OCC(O)CN2CCN(c3ccccc3Cl)CC2)cc1` (centres undefined), the activity change is -1.41%. Then `O=C(O)c1ccccc1Cc1ccc(F)c2ccccc12`, with 1.01%. In the case of `Cc1cccc(C(=O)OCC(=O)Nc2sccc2C(N)=O)c1C`, the activity change was 0.26%. Regarding `NC1=CC(=O)C(=O)c2cccnc21`, the activity change was -3.65%.

For `O=C(O)C1CCCN1c1nc(Cl)ccc1[N+](=O)[O-]` (centres undefined), the activity change is -2.11%. Next, `CN(CC#CCC(c1ccccc1)c1ccccc1)C(C)(C)C`: -77% (active). As for `O=C(CCN1CCN(C/C=C/c2ccccc2)CC1)Nc1ccccc1Cl`, the activity change was -111% (active).

As for `COCOCCn1cc(CN2CCS(=O)(=O)N(Cc3ccc(-c4ccc(OC)cc4)cc3)C(CC(C)C)C2=O)nn1` (centres undefined), the activity change is -1.8%.

On to `Cc1cc(OCC(=O)Nc2nccs2)c2c(C)c(C)c(=O)oc2c1`, for which the activity change is -8.76%.

`Cc1csc(SCC(=O)Nc2ccc(C)c(S(=O)(=O)N(C)C)c2)n1`: the activity change is -4.71%. As for `COc1ccccc1C(CNC(=O)c1cccc(S(=O)(=O)Nc2ccc(F)cc2)c1)N(C)C` (centres undefined), the activity change is 0.933%. For `CCCCN1C(=O)C(CC(=O)NC(c2ccccc2)c2ccccc2)CC(C(=O)N2CCOCC2)=C1C` (centres undefined), the activity change is -3.63%. On to `COc1cccc(/C=N/NC(=O)C(=O)N2CCCC2)c1`, for which the activity change is -74.7% (active).

Turning to `O=C(NCCN1CCOCC1)c1ccc2c(c1)N(Cc1cccc(Cl)c1)C(=O)c1ccccc1S2(=O)=O`, the activity change was 17.1%. For the molecule `CC(C)(C)OC(=O)CNC(=O)c1[nH]cnc1C(=O)N[C@@H](Cc1ccccc1)C(=O)OCc1ccccc1`, the activity change was -2.87%.

With `COc1ccc(CCNC(=O)COC(=O)C2CC2C)cc1` (centres undefined), the activity change is 5.06%. Then `Cc1cccc(C)c1NC(=O)N1CC(C)OC(C)C1` (centres undefined), with -192% (active). With `CC1=C(C(=O)N(C)C)CC(CC(=O)NCCN2CCOCC2)C(=O)N1Cc1ccccc1` (centres undefined), the activity change was -16.9%. Regarding `COc1cc(CN2CCC(n3nccc3NC(=O)CCCc3ccccc3)CC2)ccc1O`, the activity change was -32.8%. With `N#CC1(Nc2ccc3c4c(cccc24)CC3)CCCCC1`, the activity change was 0.638%. For `Fc1ccccc1/C=N/Nc1cc(N2CCCCC2)ncn1`, the activity change is 11.8%.

For the molecule `Cc1ccc(OS(=O)Nc2cccc3nccnc23)cc1` (centres undefined), the activity change is -73.2% (active). As for `CC1=C(N2CCN(c3ncccn3)CC2)CCC1=O`, the activity change was -6.3%. `O=C(C1CCN(C2CCN(Cc3ccc4cc(F)ccc4n3)CC2)CC1)N1CCCC1`: the activity change is -46.6%.

Turning to `COc1cccc(CNC(=O)CCC2CCCN(C(=O)c3ccoc3C)C2)c1` (centres undefined), the activity change is -8.72%. Take `CCCCC(c1nnnn1CS(=O)(=O)c1ccc(C)cc1)N1CCC(C(N)=O)CC1` (centres undefined): the activity change was 5.52%.
